# Measured values taken from PubChem BioAssay (NCATS).
# Several values for one entry are separate records, joined by “and”; a condition that tells them apart may be missing. Equal values may be shown once. A number with no mark means an inactive call. Results filed as inconclusive are left out. Activity calls are given as the source filed them. The call rests on the fitted dose curve; in most records, active means well fitted curve in the direction sought with a large enough effect; inconclusive means small, poorly fitted or top-dose-only effect, or another doubt; inactive means no such curve, though single readings can be large; an effect the other way counts as inactive or inconclusive.
# Legend:
# [1] = biological target: Cytochrome P450 3A4 (Homo sapiens) (UniProt P08684); assay: qHTS Assay for Inhibitors and Substrates of Cytochrome P450 3A4 (AID 884); further: nearly all actives have a fitted effect of over 50% in size; further: potency means the concentration at half of the fitted maximal effect
# Chain of Cytochrome P450 3A4 (Homo sapiens) (P08684 whole entry, looked up): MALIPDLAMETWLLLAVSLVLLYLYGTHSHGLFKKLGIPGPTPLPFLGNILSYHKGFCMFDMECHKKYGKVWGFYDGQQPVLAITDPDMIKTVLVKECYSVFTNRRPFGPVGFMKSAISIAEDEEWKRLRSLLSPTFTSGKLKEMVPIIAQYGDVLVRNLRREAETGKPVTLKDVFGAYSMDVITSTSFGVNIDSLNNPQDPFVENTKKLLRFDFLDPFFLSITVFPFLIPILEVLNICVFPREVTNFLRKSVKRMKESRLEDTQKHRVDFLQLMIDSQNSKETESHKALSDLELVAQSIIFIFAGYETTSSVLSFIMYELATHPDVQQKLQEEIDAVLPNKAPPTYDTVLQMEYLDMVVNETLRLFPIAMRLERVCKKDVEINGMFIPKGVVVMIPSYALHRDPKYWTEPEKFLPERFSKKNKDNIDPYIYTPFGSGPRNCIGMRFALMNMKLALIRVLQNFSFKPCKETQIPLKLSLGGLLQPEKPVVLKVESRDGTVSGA
# Procedure, shortened: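 Luminescent readout of luciferin produced by CYP3A4 (20 nM) dealkylation of Luciferin-PPXE, 25 uM (its KM). NADPH-driven reaction ran 60 min at RT after 10 min compound preincubation; data scaled to 57 uM ketoconazole as 100% inhibition.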
# [2] = biological target: Cytochrome P450 2C9 (Homo sapiens) (UniProt P11712); assay: qHTS Assay for Inhibitors and Substrates of Cytochrome P450 2C9 (AID 883); further: nearly all actives have a fitted effect of over 60% in size; further: potency means the concentration at half of the fitted maximal effect
# Chain of Cytochrome P450 2C9 (Homo sapiens) (P11712 whole entry, looked up): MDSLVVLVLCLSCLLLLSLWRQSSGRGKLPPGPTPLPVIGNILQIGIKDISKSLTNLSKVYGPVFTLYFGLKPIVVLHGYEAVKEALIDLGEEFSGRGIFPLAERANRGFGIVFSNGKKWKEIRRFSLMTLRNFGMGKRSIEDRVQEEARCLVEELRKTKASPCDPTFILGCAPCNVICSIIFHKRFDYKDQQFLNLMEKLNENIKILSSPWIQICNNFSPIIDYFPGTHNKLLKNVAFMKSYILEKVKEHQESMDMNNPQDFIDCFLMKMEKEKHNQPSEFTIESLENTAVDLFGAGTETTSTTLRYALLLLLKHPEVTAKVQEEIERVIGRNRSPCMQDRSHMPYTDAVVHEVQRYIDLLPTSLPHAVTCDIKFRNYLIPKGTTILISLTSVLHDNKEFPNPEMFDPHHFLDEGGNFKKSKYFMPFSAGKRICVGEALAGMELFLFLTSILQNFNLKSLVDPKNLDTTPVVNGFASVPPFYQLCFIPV
# Procedure, shortened: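 Inhibition of CYP2C9 is scored as loss of luminescence, with 57uM sulphaphenazole defining 100% inhibition. Substrate Luciferin-H is used at 100uM, equal to its KM; enzyme at 10nM in 25mM KPO4, 60 min at 37C with NADPH regeneration.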
# [3] = biological target: Cytochrome P450 2C19 (Homo sapiens) (UniProt P33261); assay: qHTS Assay for Inhibitors and Substrates of Cytochrome P450 2C19 (AID 899); further: nearly all actives have a fitted effect of over 60% in size; further: potency means the concentration at half of the fitted maximal effect
# Chain of Cytochrome P450 2C19 (Homo sapiens) (P33261 whole entry, looked up): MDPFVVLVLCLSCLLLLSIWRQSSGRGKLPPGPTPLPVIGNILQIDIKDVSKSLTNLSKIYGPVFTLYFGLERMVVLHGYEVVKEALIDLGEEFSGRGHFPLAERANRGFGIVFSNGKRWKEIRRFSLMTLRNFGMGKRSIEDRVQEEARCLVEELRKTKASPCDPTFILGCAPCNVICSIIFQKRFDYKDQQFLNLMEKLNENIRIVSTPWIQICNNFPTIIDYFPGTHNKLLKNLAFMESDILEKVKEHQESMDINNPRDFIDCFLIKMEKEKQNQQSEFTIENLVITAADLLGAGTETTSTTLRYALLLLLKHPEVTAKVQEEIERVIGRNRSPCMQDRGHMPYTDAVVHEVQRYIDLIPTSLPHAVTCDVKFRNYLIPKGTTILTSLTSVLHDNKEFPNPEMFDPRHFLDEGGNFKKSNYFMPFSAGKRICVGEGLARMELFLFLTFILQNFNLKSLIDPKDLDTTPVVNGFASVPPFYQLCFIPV
# Procedure, shortened: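 5nM enzyme + 10uM Luciferin-H EGE (=KM), 50mM KPO4; cpd pin-transferred, 10 min 37C; NADPH regen, 60 min 37C; stopped w/ luciferin detection reagent, 20 min; luminescence. Normalized to 57uM ketoconazole (AC100).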
# [4] = biological target: Cytochrome P450 2D6 (Homo sapiens) (UniProt P10635); assay: qHTS Assay for Inhibitors and Substrates of Cytochrome P450 2D6 (AID 891); further: nearly all actives have a fitted effect of over 60% in size; further: potency means the concentration at half of the fitted maximal effect
# Chain of Cytochrome P450 2D6 (Homo sapiens) (P10635 whole entry, looked up): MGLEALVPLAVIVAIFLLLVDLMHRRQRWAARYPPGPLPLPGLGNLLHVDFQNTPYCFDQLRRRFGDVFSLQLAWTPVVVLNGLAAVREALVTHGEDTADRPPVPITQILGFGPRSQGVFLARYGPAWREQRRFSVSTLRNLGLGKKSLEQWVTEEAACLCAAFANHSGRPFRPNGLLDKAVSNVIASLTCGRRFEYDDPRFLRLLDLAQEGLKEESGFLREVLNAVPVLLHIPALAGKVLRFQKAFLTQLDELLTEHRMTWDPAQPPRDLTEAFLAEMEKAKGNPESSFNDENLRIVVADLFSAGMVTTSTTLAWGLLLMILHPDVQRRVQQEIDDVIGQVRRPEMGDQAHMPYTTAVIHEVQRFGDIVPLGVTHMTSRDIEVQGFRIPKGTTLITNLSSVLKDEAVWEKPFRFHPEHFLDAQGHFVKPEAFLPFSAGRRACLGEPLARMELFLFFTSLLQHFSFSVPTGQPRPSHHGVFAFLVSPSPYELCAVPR
# Procedure, shortened: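 Luminescent read-out of luciferin formed by 5 nM human CYP2D6 demethylating 30 uM Luciferin-ME EGE (Km level) over 60 min at room temperature after NADPH regeneration addition. Data normalized to full inhibition by 1.43 uM quinidine.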
# [5] = biological target: Cytochrome P450 3A4 (Homo sapiens) (UniProt P08684); assay: qHTS Assay for Activators of Cytochrome P450 3A4 (AID 885); further: nearly all actives have a fitted effect of over 65% in size
# Procedure, shortened: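 Using 20nM recombinant human CYP3A4 in potassium phosphate (200mM), substrate Luciferin-PPXE at 25uM, luminescent luciferin detection followed a 60-min RT NADPH reaction; data scaled to 57 uM ketoconazole.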
smiles,measurement,setting,value
COC(=O)[C@@H]1C[C@@]2(O)[C@H](O)[C@H](O)[C@H](O)C[C@H]2N1Cc1ccc(C(C)(C)C)cc1,Potency,[1],inactive
C#CCCCO/N=C1/[C@H]2O[C@@H]2[C@@H](O)[C@H]2[C@H]1CCn1c(=O)n(Cc3cc4c(cc3Cl)OCO4)c(=O)n12,Potency,[2],inactive
same,Potency,[3],inactive
COc1cccc([C@@H]2Oc3ccc(Br)cc3C(=O)[C@H]2O)c1,Potency,[2],2.51 µM (active)
same,Potency,[4],3.16 µM (active)
same,Potency,[3],3.16 µM (active)
COC(=O)C1=C(C)N(Cc2ccccc2)C2=C(C(C)=O)C(c3ccccc3)[C@@](O)(C(=O)OC)C(=O)N2C1c1ccccc1 (some centres not stated),"activity change, positive = activation",[5],-79.4% [at 11.4 µM]
same,Potency,[4],inactive
same,Potency,[3],inactive
C=CC[C@@H]1C=C[C@H](O/N=C(\C)CCN2CCc3nc(-c4ccccc4)c(-c4ccccc4)cc3C2)[C@H](CO)O1,Potency,[1],3.98 µM (active)
same,"activity change, positive = activation",[5],-81.8% [at 11.4 µM]
COc1c(O)c(O)cc2c1oc1c3ccccc3oc(=O)c21,Potency,[1],25.1 µM (active)
same,Potency,[5],inactive
CCC1=C(OC(=O)N(CC)CC)N2C(=O)OC(=NCC3CC3)[C@]2(C)[C@H]2C1=CC[C@H]1C(=O)N(C)C(=O)[C@H]12,Potency,[1],10 µM (active)
same,Potency,[5],inactive
COC(=O)c1cccc(C23CC4(C2)[C@H](CN(Cc2cccnc2)[C@@H]4c2ccccc2)C3c2ccccc2)c1 (some centres not stated),Potency,[1],1.58 µM (active)
same,Potency,[5],inactive
COc1ccc(O[C@H]2C=C[C@@H](c3ccccc3)O[C@H]2COC(=O)CC/C(C)=N\O[C@@H](C)CN2CCCCc3nc(C)c(C)cc32)cc1,Potency,[1],3.98 µM (active)
same,"activity change, positive = activation",[5],-114% [at 11.4 µM]
CO[C@H]1COC(=O)[C@H](C)NC(=O)C/C=C\[C@@H](C)[C@@H](NS(=O)(=O)c2ccc(C)cc2)COC(=O)C/C=C\[C@@H]1C,Potency,[1],3.98 µM (active)
same,"activity change, positive = activation",[5],-80.3% [at 11.4 µM]
COC(=O)C/C=C\[C@@H](C)[C@@H](/C=N\O[C@@H](C)c1cn([C@H](CO)Cc2ccccc2)nn1)NS(=O)(=O)c1ccc(C)cc1,Potency,[1],3.98 µM (active) and 2 µM (active)
same,"activity change, positive = activation",[5],-101% [at 11.4 µM] and -92.7% [at 11.4 µM]
Clc1ccc(C2[C@H]3CN(Cc4cccnc4)[C@H](c4ccccc4)C34CC2(c2ccccc2)C4)cn1 (some centres not stated),Potency,[1],2 µM (active)
same,Potency,[5],inactive
CCC1=C(OC(=O)N(CC)CC)N2C(=O)OC(=NCCOC)[C@]2(C)[C@H]2C1=CC[C@H]1C(=O)N(CC)C(=O)[C@H]12,Potency,[1],7.94 µM (active)
same,Potency,[5],inactive
CCCNC(=O)OC[C@H]1O[C@@H](CCO/N=C\[C@@H](NS(=O)(=O)c2ccc(C)cc2)[C@H](C)/C=C\CC(=O)OC)C=C[C@@H]1Oc1ccc(OC)cc1,Potency,[1],3.16 µM (active)
same,"activity change, positive = activation",[5],-106% [at 11.4 µM]
CCC1=C(OC(=O)N(CC)CC)N2C(=O)OC(=NCC3CC3)[C@]2(C)[C@H]2C1=CC[C@H]1C(=O)NC(=O)[C@H]12,Potency,[1],10 µM (active)
same,Potency,[5],inactive
CCC1=C(OC(=O)N(CC)CC)N2C(=O)OC(=NCc3ccccc3)[C@]2(C)[C@H]2C1=CC[C@H]1C(=O)NC(=O)[C@H]12,Potency,[1],5.01 µM (active)
same,Potency,[5],inactive
CCC1=C2CC[C@H]3C(=O)N(c4ccccc4)C(=O)[C@H]3[C@H]2[C@@]2(Cc3ccccc3)C(=NCc3ccccc3)OC(=O)N2C1=O,Potency,[1],5.01 µM (active)
same,Potency,[5],inactive
CCC1=C(OC(=O)N(CC)CC)N2C(=O)OC(=NCC3CC3)[C@]2(Cc2ccccc2)[C@H]2C1=CC[C@H]1C(=O)N(CC)C(=O)[C@H]12,Potency,[1],5.01 µM (active)
same,Potency,[5],inactive
FC(F)(F)c1ccc(CN2C[C@@H]3C(c4ccc(Cl)nc4)C4(c5cccnc5)CC3(C4)[C@H]2c2ccccc2)cc1 (some centres not stated),Potency,[1],15.8 µM (active)
same,Potency,[5],inactive
CCC1=C(OC(=O)N(CC)CC)N2C(=O)OC(=NCCc3c[nH]c4ccccc34)[C@]2(Cc2ccccc2)[C@H]2C1=CC[C@H]1C(=O)N(C)C(=O)[C@H]12,Potency,[1],1.26 µM (active)
same,Potency,[5],inactive
c1ccc(C2[C@H]3CN(Cc4cccnc4)[C@H](c4ccccc4)C34CC2(c2cccnc2)C4)cc1 (some centres not stated),Potency,[1],1.58 µM (active)
same,Potency,[5],inactive
CCC1=C2CC[C@H]3C(=O)N(CC)C(=O)[C@H]3[C@H]2[C@@]2(Cc3ccccc3)C(=O)N(Cc3ccccc3)C(=O)N2C1=O,Potency,[1],3.98 µM (active)
same,Potency,[5],inactive
COc1cccc([C@H]2Oc3ccc(OC)cc3/C(=N\OC[C@@H](O)[C@@H]3O[C@@H]4OC(C)(C)O[C@@H]4[C@H]3O)[C@@H]2O)c1,Potency,[1],3.98 µM (active)
same,"activity change, positive = activation",[5],-69.8% [at 11.4 µM]
